HT1080 IDH1KD tx = toxicity to HT-1080 IDH1 knockdown cells (counter line); HT-1080 IDH1 knockdown viability, ATP luminescence, 48 h; Potency, µM (titrated, usually from 46.1 µM), usual class: cytotoxic; 360,000 tested, 2% active; AID 686971
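Assay cells: HT-1080 with IDH1 knockdown, 750 per well, RPMI/5% FBS. Exposure: 48 h at 37 °C following 2 h pre-incubation. Read: CellTiter-Glo luminescence; fitted concentration-response, curve class assigned.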
DT40 TDP1 no CPT = qHTS for Inhibitors of human tyrosyl-DNA phosphodiesterase 1 (TDP1): qHTS in cells in absence of CPT; AID 686978, 2013; Potency, µM (doses to about 46.2 µM), actives largely listed as inhibitors; 420,000 tested, 15% active; DT40 Tdp1-/- hTDP1 cells, no CPT, ATP luminescence, 48 h; also: nearly all actives have a fitted effect of over 55% in size
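A cellular qHTS used chicken DT40 cells lacking endogenous Tdp1 but carrying stably transfected human TDP1. Compounds were applied without camptothecin, and cell growth kinetics were judged by ATP-dependent luminescence after ≥48 hr.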
IL-1B inflam inh = blocks inflammasome-driven IL-1 beta release. activity change, % at 57.5 µM. THP-1 LPS/ATP IL-1B secretion, AlphaLISA, 16 h; hits give low values. AID 743279. 360,000 tested, 4.7% active; in the data active = activity change below about -50%; inconclusive = mostly about -30% to -49%
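THP-1 cells pretreated 1 hr with compounds (up to 57.5 uM final), then stimulated with LPS (250 ng/mL final) plus ATP (1.25 mM final); secreted IL-1B measured by AlphaLISA after 16 hr, decreased signal indicating inhibition.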
HT1080NT lethal = kills 2HG-producing HT-1080-NT fibrosarcoma cells. HT-1080-NT fibrosarcoma viability, CellTiter-Glo ATP luminescence, 48 h. Potency, µM (top dose mostly 46.1 µM), usual class: cytotoxic. 360,000 tested, 1.6% active;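 also: NT is the 2HG producing partner of a matched IDH1 knockdown line; nearly all actives have a fitted effect of over 55% in size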
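HT-1080-NT fibrosarcoma cells (2HG-overproducing), 750 cells/well in RPMI with 5% FBS, dosed after 2 h and incubated 48 h at 37C. CellTiter-Glo luminescence normalized to DMSO and no-cell wells; concentration-response curves fitted and classed.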
DT40 TDP1 CPT = DT40-hTDP1 cell growth loss with CPT | chicken DT40 Tdp1-/-;hTDP1 cells + 20 nM CPT, ATP luminescence, 48 h | Potency, µM (doses to about 46.2 µM), actives largely listed as inhibitors | 420,000 tested, 12% active | AID 686979; also: nearly all actives have a fitted effect of over 55% in size
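Chicken DT40 Tdp1-/- cells complemented with human TDP1, 400 cells/well, exposed to compounds plus 20 nM camptothecin for at least 48 h at 37 C; viability read as ATP content by CellTiter-Glo luminescence.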
Hits are given with their value; 0 = inactive; ? = inconclusive; - = no result given; [ ] = remark or other dose. The list is not random: actives were taken first. Their share in the collection is about 19%. Unless noted, calls follow the shape of the dose curve; as a rule, active = well fitted curve in the direction sought with a large enough effect; inconclusive = small, poorly fitted or top-dose-only effect, or another doubt; inactive = no such curve, though single readings can be large; an effect the other way counts as inactive or inconclusive.

SMILES	HT1080 IDH1KD tx	DT40 TDP1 no CPT	IL-1B inflam inh	HT1080NT lethal	DT40 TDP1 CPT
CC(=O)c1ccc(N2CCC(c3cc(-c4ccc(Cl)cc4)n[nH]3)CC2)c([N+](=O)[O-])c1	?	4.61µM	0	?	7.31µM
COc1ccccc1/C=N/NC(=O)c1ccc(N(C)S(=O)(=O)c2ccccc2)cc1	0	0	0	0	0
CC(C)COc1cccc(-c2cc(C(=O)Nc3ccon3)c3ccccc3n2)c1	?	10µM	0	?	16µM
CC(Oc1ccc(F)cc1)C(=O)Nc1ccc(N2CCOCC2)cc1N1CCOCC1 (stereo unspecified)	0	?	0	0	0
Cc1cccc(Nc2nc(N)nc(CCl)n2)c1C	1.8µM	16µM	-	1.6µM	10µM
Cc1ccc(S(=O)(=O)Nc2cccc(C(=O)NCc3ccccn3)c2)cc1F	0	0	0	0	0
O=C(c1ccccc1-n1cccn1)N1CCOc2ccc(CN3CCOCC3)cc2C1	-	0	-	-	0[9.04 µM]
COc1ccc(C2(CNC(=O)c3ccccc3)CCCC2)cc1OC	0	?	0	0	0
N#Cc1cc(Oc2cccc3cccnc23)c(-n2nnc3ccccc32)cc1C#N	6.31µM	7.94µM	-59.3	5.62µM	7.08µM
CCCc1cc(=O)[nH]c(SCC(=O)NCc2ccc3c(c2)OCO3)n1	0	0	0	0	0
Cc1oc(-c2cccc(Cl)c2)nc1CN1CCCC(C(=O)NCc2ccc(F)cc2)C1 (stereo unspecified)	-	5.8µM	-	-	5.8µM
CC1CC(=O)Nc2ccccc2N1S(=O)(=O)c1ccc(F)cc1F (stereo unspecified)	0	0	-	0	0
Cc1c(C(=O)NCc2ccoc2)oc2ccc3c(c12)C(=O)CC(C)(C)O3	?	?	-51.8	0	14.6µM
CCOc1ccc(NC(=O)NCCN2CCN(c3cccc(C)c3C)CC2)cc1	0	20.6µM	0	0	20.6µM
O=C(Nc1ccccc1Cl)c1cc(C2CCCCN2C(=O)c2ccccc2)on1 (stereo unspecified)	?	?	0	0	29.1µM
COc1ccc(/C=C/C(=O)NC(=S)NNC(=O)c2cccs2)cc1	?	4.6µM	0	?	6.5µM
CC(C)(C)C(=O)Cn1c(=N)n(Cc2ccccc2Cl)c2ccccc21	0	25.9µM	0	0	25.9µM
c1ccc(OC2CCCCC2N2CCOCC2)cc1 (stereo unspecified)	0	0	0	0	0
CCC(=O)N1Cc2cc(C(=O)NCC(F)(F)F)nc(-c3cccc(-c4cncnc4)c3)c2[C@H]1CCO	0	0	0	0	0
CCOC(=O)[C@H]1[C@H]2COc3ccc(C)cc3[C@@H]2N2C(=O)[C@@H](C)NC(=O)[C@@]12C	0	0	0	0	0
Cc1ccc(C(=O)N/C(=C\c2ccc(-c3cccc([N+](=O)[O-])c3)o2)C(=O)NCCCN2CCOCC2)cc1	?	?	0	18.4µM	?
Cc1cc(C)cc(S(=O)(=O)N2CCN(c3nc(-c4cccs4)nc4ccccc34)CC2)c1	0	?	-	0	?
CC1=NN(C(=O)CSCc2ccccc2)C(O)(c2ccccc2)C1 (stereo unspecified)	0	0	0	0	0
C/C(=N\N(c1ccccc1)c1ccccc1)c1ccc(O)cc1	?	0	-63	?	0
Cc1cc(N(CCO)CCO)ccc1N=Nc1cc(F)ccc1F	?	?	-75	?	?
SMILES	HT1080 IDH1KD tx	DT40 TDP1 no CPT	IL-1B inflam inh	HT1080NT lethal	DT40 TDP1 CPT
O=C1CC(c2cc(Br)ccc2F)c2cc3c(cc2N1)CCC3 (stereo unspecified)	1.3µM	2.6µM	0	1.8µM	2.9µM
Cc1ccc(C(=O)c2ccccc2C(=O)OCC(=O)NCCc2ccc(Cl)cc2Cl)cc1	0	?	0	0	?
COc1ccc(CNC(=O)c2sc(=O)n(Cc3cc(Cl)ccc3OC)c2C)cc1	0	16.4µM	0	0	?
Cc1oc(-c2cccc(Cl)c2)nc1CN1CCC(C(=O)NCc2cccnc2)CC1	0	0	0	0	?
COc1cc(N2C(=O)C=CC2=O)ccc1N1C(=O)C=CC1=O	9.2µM	0.92µM	-99	?	0.73µM
CC1(C(=O)NS(=O)(=O)C2CC2)CCCN(C(=O)c2cccc(OC(F)(F)F)c2)C1 (stereo unspecified)	0	3.7µM	-64	0	?
Cc1cc(N2CCN(C)CC2)nc2ccc(NC(=O)Nc3ccccc3Br)cc12	-	15µM	-	-	21µM
CCCCOC(=O)C1CN(c2ccccc2)N=C1C(=O)OCC (stereo unspecified)	0	21µM	0	0	23µM
CCCC(=O)C1=C(N(C)c2ccccc2)CC(C)(C)CC1=O	0	0	0	0	?
CCCC(CNC(C)=O)(C1=CCCCC1)c1ccccc1 (stereo unspecified)	0	13µM	0	0	18µM
CC(=O)Nc1ccc(NC(=O)CSc2ncc(C(=O)Nc3ccccc3)c(=O)n2C)cc1	15µM	21µM	0	?	21µM
Cc1cc(C)cc(NC(=O)c2c(C)nc3ccccn23)c1	0	0	0	0	0
COc1ccc(CN(C(C)=O)c2ccccc2C(=O)O)cc1	0	0	0	0	0
COc1ccc(NC(=O)CSc2oc(-c3ccc(C)cc3)nc2S(=O)(=O)c2ccc(C)cc2)c(OC)c1	-	0	-	-	0
Cc1ccc(C)c(N2CCN(S(=O)(=O)c3cn(C)cn3)CC2)c1	0	0	0	0	0
COc1cccc(C(=O)NC2CCCc3c2cnn3-c2cc(C)cc(C)c2)c1 (stereo unspecified)	0	?	-57.6	0	?
CC(C)CNS(=O)(=O)c1ccccc1C(=O)N1CCCCC1	0	0	0	0	0
Cc1cc(C(=O)Nc2ccc(C#N)cc2)on1	0	0	0	0	0
CC1CN(CCC(=O)NCc2ccc3ncccc3c2)Cc2cc(Cl)ccc2O1 (stereo unspecified)	-	?	-	-	0[9.04 µM]
COc1ccc(OC)c(NC(=O)c2sc3ncnc(N4CCN(c5ccccn5)CC4)c3c2C)c1	0	21µM	0	?	?
CCOC(=O)COc1ccc2nsnc2c1Cl	0	0	0	0	0

High-throughput results from PubChem.
